Laboratory results published in paper PMC7819943, “Rice protein-binding microarrays: a tool to detect cis-acting elements near promoter regions in rice”.
In all, about 68,000 sequences were measured (“fluorescence intensity (a.u.)”: median about 9,100, highest 2% from about 16,000 on). Many of the other results were omitted from the sample, so the highest values are more common in it than they were.

The sequences below were run against OsWRKY34 (Oryza sativa, UniProt Q0JBA9 1-250) (assay: protein-binding microarray (RPBM); PBS, 2% BSA, 51.3 ng/ul salmon testes DNA, 50 uM zinc acetate, 200 nM TF, 25 C, 1 h; high values mean tight binding). Settings: protein: recombinant; tags: N-terminal polyhistidine and DsRed monomer fusion (pET32a); label: CyDye5-dUTP incorporated in the synthesized complementary strand; 3' TTTTT single-stranded linker to array surface; dsDNA, one strand shown.
How it was run: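 Ni–NTA purification followed expression in E. coli BL21-CodonPlus of transcription factors fused N-terminally to a polyhistidine tag and DsRed. At 200 nM in PBS with 2% BSA, salmon testes DNA and 50 µM zinc acetate, the protein was incubated for 1 h at 25 °C with a custom Agilent array that had been primer-extended with Cy5-dUTP and blocked with 2% BSA. After washing, the array was read on an Axon 4000B scanner. The binding signal is per-feature fluorescence intensity in arbitrary units.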

OsWRKY34, sequence (Q0JBA9 entry or part of it): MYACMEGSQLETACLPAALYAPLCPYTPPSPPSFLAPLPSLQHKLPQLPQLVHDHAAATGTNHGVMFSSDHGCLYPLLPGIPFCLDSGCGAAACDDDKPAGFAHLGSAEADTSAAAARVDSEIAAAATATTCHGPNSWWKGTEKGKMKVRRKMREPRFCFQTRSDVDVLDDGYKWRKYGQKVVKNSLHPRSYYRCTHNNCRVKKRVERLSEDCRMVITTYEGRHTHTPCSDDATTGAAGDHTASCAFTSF

Row | Sequence | binding signal
1 | GGACCCACCTGCCGAACCAGCACGCATCGCGTCTCGCACCCGGAGTCACCTAGTGCAG | 8590 fluorescence intensity (a.u.)
2 | ATTTTGGGACAGAGGTAGCAGTGAACTACACGTACCTTGTCGGAGTCACCTAGTGCAG | 21500 fluorescence intensity (a.u.)
3 | CTCCTCGCCTTCTTCTCCATCTCCATCTCGCATCTTCTCTCGGAGTCACCTAGTGCAG | 11400 fluorescence intensity (a.u.)
4 | CGCCGGTACGTTTTCCCCGCCGCCGCCTTTCCGGCCGGCCCGGAGTCACCTAGTGCAG | 8950 fluorescence intensity (a.u.)
5 | TTCTTGGCCCGCTAACTCATGATGGTTTTATCCAGATCGTCGGAGTCACCTAGTGCAG | 9880 fluorescence intensity (a.u.)
6 | CCTGTGCGTGGTCGGGTTAATTTGTCAGTCTGTCACTTACCGGAGTCACCTAGTGCAG | 10200 fluorescence intensity (a.u.)
7 | AATGTATGACGCAGTTGACTTTGTGACAAACGTTTGACCTCGGAGTCACCTAGTGCAG | 12300 fluorescence intensity (a.u.)
8 | ACTACATCCGCGCACCTGCTTTGCTCGTCGACGATTATAACGGAGTCACCTAGTGCAG | 12900 fluorescence intensity (a.u.)
9 | CGGTGTCGGATTTTTGGTTGGTTGACGGGGTTTGTGAGGTCGGAGTCACCTAGTGCAG | 17500 fluorescence intensity (a.u.)
10 | CAGATTGTTTTCCATGATTCTTAGCCTCTCTGATGTTTGACGGAGTCACCTAGTGCAG | 9640 fluorescence intensity (a.u.)
11 | CTCATCCGAGTGGGTGGGCGGGGAGAGATCTAGGGCTTGCCGGAGTCACCTAGTGCAG | 11700 fluorescence intensity (a.u.)
12 | TTTCATCAATTGCCTCTTGTATCAGCTACTATGCAATATACGGAGTCACCTAGTGCAG | 8850 fluorescence intensity (a.u.)
13 | AACAGGAGGAGGAGGAGGAGGAGGAGGAGGAGAGGTGGGGCGGAGTCACCTAGTGCAG | 9280 fluorescence intensity (a.u.)
14 | TGTTTATTTTTTTCGTTAAATTTGATTGTTTCCATTTGCACGGAGTCACCTAGTGCAG | 9770 fluorescence intensity (a.u.)
15 | CGACGGGCGGGTGTGGGGATTCGCGGCCTTGAGGGTTCGTCGGAGTCACCTAGTGCAG | 9660 fluorescence intensity (a.u.)
16 | CTCGCCTCGCCGCCTTTTCTTCGCCATCTTTTTCGATTTCCGGAGTCACCTAGTGCAG | 18800 fluorescence intensity (a.u.)
17 | GCTATGAGATTTATATATTTTTTTGTCCTGGGCTTCTTTTCGGAGTCACCTAGTGCAG | 9510 fluorescence intensity (a.u.)
18 | AGCCTTCCGGTGAACTCCGGCGACGGGCGGGTGTGGGGATCGGAGTCACCTAGTGCAG | 11000 fluorescence intensity (a.u.)
19 | ATTTGCACCTGTTGAATGGGCATGTCTTGTGTGTGTTTCTCGGAGTCACCTAGTGCAG | 8400 fluorescence intensity (a.u.)
20 | TTTCCGCCGCGGCGAGGAGGAGGAGGAGGAGGAGGGGCGACGGAGTCACCTAGTGCAG | 9980 fluorescence intensity (a.u.)
21 | TCTCCAGCTTTTTTCTGTTCCTCTGGTCTTGATTCTTGAACGGAGTCACCTAGTGCAG | 18200 fluorescence intensity (a.u.)
22 | CTCCTCATCCTCATCGTCGCCGCCGCCCACGTCGTCTCGCCGGAGTCACCTAGTGCAG | 9110 fluorescence intensity (a.u.)

Row | Sequence | binding signal
23 | TTTGGTCAAAGTCAAACTGCTTCTAGTTTGACTAAATTTACGGAGTCACCTAGTGCAG | 17800 fluorescence intensity (a.u.)
24 | CCCAGGTAGGATATGTGTATGTGTTTATATGGGTGAGTCTCGGAGTCACCTAGTGCAG | 9300 fluorescence intensity (a.u.)
25 | GCAAGGTGTACCCGCAGTTCTCACGGTTACCACCATTTTCCGGAGTCACCTAGTGCAG | 8430 fluorescence intensity (a.u.)
26 | CCCTCCCCTCTGCTTCCGTTCCCTTGGGTTGGGTTGTGTTCGGAGTCACCTAGTGCAG | 8480 fluorescence intensity (a.u.)
27 | TTACATTTTAGGACATATATTTGGGGAGCTTCTTGGCTGTCGGAGTCACCTAGTGCAG | 10800 fluorescence intensity (a.u.)
28 | CAACCCACACACCACCACACAGATCACAACAGCAAGTTGTCGGAGTCACCTAGTGCAG | 8160 fluorescence intensity (a.u.)
29 | ATCCCCGTGTTCTCCCCACACAAACCTTCGCGCCGCCCATCGGAGTCACCTAGTGCAG | 9540 fluorescence intensity (a.u.)
30 | GCCCACCATTTCCCCAAACATTTCCACACATTCCTACAATCGGAGTCACCTAGTGCAG | 13600 fluorescence intensity (a.u.)
31 | TTAGGGGCGGTGGGTGGTTTTCGGCTGGGAAATCGCGGATCGGAGTCACCTAGTGCAG | 11500 fluorescence intensity (a.u.)
32 | ACTGTGATACATTCTACATAATTTATTCATTTATTTGCATCGGAGTCACCTAGTGCAG | 8900 fluorescence intensity (a.u.)
33 | GGCCTGGAGCTCAGTCAAACAGTTTCAGCTCAGCTCTATCCGGAGTCACCTAGTGCAG | 8520 fluorescence intensity (a.u.)
34 | CGGCCCAGGTGGGAGAGGAGGGGAGGGGAGGGGAGGGATGCGGAGTCACCTAGTGCAG | 19800 fluorescence intensity (a.u.)
35 | CTCCTCTTTGTGTGTAGACTGAAAAGGTGGAAAGTTTACCCGGAGTCACCTAGTGCAG | 9750 fluorescence intensity (a.u.)
36 | AAGCTTTGACTTTTTTTTGTCAAATTTTTTAAGTTTGATTCGGAGTCACCTAGTGCAG | 20400 fluorescence intensity (a.u.)
37 | GTTCTTTTGGGCAATCTCGTCTGTATTCCTTTGTCGTCTACGGAGTCACCTAGTGCAG | 10800 fluorescence intensity (a.u.)
38 | CGGCGGCGGTGGTGGGGAGGAGGAGGGCCAGCGGCAGCAACGGAGTCACCTAGTGCAG | 17500 fluorescence intensity (a.u.)
39 | GACTTTTTAGTACGTGTTTGACCATTCGTCTTATTCAAAACGGAGTCACCTAGTGCAG | 11900 fluorescence intensity (a.u.)
40 | TCCACTTCCAACATCTACTATCTTTTCTCACGCTTTTTCCCGGAGTCACCTAGTGCAG | 8630 fluorescence intensity (a.u.)
41 | GGCTGGGGTGGGCTCTACTTGACAGACTGATACTCCTACTCGGAGTCACCTAGTGCAG | 19600 fluorescence intensity (a.u.)
42 | TATGCATACTTTTTTATCACTGTAGTTACTAGCTAAGATCCGGAGTCACCTAGTGCAG | 9000 fluorescence intensity (a.u.)
43 | CTACTAGTACAGGCTATATCGCTTACTCCCTTTGTCCTAACGGAGTCACCTAGTGCAG | 8420 fluorescence intensity (a.u.)
